ARNT TACC3 PPI = disrupts binding between human ARNT and TACC3; inhibition, % at 9.99 µM; AID 623870; 0.66% of 390,000 active; AlphaScreen His-ARNT PAS-B/GST-TACC3 binding, luminescence; TACC3 fragment carries E629A point mutation;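 active means mean inhibition of replicates at least 50% and at least half of replicates each reaching 50%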;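 further: 0% = complete ARNT plus TACC3 wells and 100% = ARNT alone without TACC3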
PfHsp90 yeast 2 = growth inhibition of yeast expressing Plasmodium Hsp90. AID 504621. inhibition, % at 9.4 µM. S. cerevisiae expressing PfHsp90, BacTiter-Glo ATP, 48 h; yeast lacking PDR1 and PDR3 efflux regulators. 0.32% of 310,000 active;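 active means every replicate shows inhibition above about 80%, whatever the replicate mean, limit read from the data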;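 further: 0% = DMSO neutral controls and 100% = 20 µM radicicol positive controls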
CASP6 VEID inh = inhibitors of human caspase-6 | 0.53% of 350,000 active | inhibition, % at 12.5 µM | AID 686996 | purified caspase-6, Z-VEID-R110 cleavage fluorescence;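 active means mean inhibition across replicates at least about 35%, with every replicate also reaching that limit, limit read from the data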;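 further: 0% = median of neutral control wells and 100% = no fluorescence left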
Target sequence (P55212 24-179 limits assumed): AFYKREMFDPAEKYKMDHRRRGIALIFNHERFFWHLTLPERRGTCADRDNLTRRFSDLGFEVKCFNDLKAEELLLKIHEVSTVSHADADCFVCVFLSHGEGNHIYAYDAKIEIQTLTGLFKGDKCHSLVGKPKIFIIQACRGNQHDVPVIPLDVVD
Target sequence (P55212 194-293 limits assumed): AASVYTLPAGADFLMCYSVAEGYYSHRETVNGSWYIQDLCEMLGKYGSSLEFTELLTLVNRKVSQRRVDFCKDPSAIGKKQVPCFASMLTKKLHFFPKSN
SIRT5 inh = sirtuin-5 (human) deacylase inhibition; Q9NXA8; Purified SirT5, succinyl-peptide AMC, trypsin-coupled fluorescence; inhibition, % at 15 µM; 1.1% of 330,000 active; AID 652115; in the data active means inhibition above about 15%
Target sequence (Q9NXA8 whole entry, looked up): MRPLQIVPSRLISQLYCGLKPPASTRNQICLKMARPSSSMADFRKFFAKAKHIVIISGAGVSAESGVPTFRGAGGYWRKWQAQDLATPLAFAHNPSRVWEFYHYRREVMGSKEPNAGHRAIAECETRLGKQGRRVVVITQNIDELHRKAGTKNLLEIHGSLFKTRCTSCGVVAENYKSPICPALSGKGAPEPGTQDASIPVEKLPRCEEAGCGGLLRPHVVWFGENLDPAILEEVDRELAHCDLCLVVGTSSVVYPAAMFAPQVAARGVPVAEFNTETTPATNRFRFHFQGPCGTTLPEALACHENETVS
NSD2 inh = blocks human histone methyltransferase NSD2 | NSD2 peptide methylation, AlphaScreen, 120 min | inhibition, % at 12.5 µM | AID 743445 | 0.54% of 310,000 active | O96028; in the data active means inhibition above about 50%
Alpha artifact = counter-screen for NSD2 inhibitors: AlphaScreen artifacts | 9.4% of 1,500 active | AID 1053174 | AC35, µM (series often up to 10 µM), for inactives: at the highest dose activity change, negative = signal loss | shares compounds with NSD2 inh | AlphaScreen artifact counterscreen, preloaded methylated H4 peptide; call rule not given here
Numbers without * were called inactive; / = not tested or not shown. Only some compounds are listed: those with a hit (about 2.1% of all), similar ones and a draw of the others.

SMILES | ARNT TACC3 PPI | PfHsp90 yeast 2 | CASP6 VEID inh | SIRT5 inh | NSD2 inh | Alpha artifact
O=C(NC1=C(NC2CCS(=O)(=O)C2)C(=O)c2ccccc2C1=O)c1ccccc1 (stereo unspecified) | 23.8 | 5.3 | 95.2* | 2.4 | 109.0* | -1.4%
COc1ccc(OC)c(/C=C2\SC(=S)N(NS(=O)(=O)c3ccc(C)cc3)C2=O)c1 | 18.5 | -4.3 | 0.0 | -0.4 | 51.6* | -11.1%
CCCOc1ccc(C(C)=O)cc1CC(C(N)=O)C(N)=O | -5.4 | -51.0 | / | / | 135.1* | 1.9%
CS(=O)(=O)N1CC(=O)N2[C@H](CO)[C@H](c3ccc(C#Cc4cccc(F)c4)cc3)[C@@H]2C1 | / | / | 0.7 | -8.1 | / | /
CCc1ccc(NC(=S)Nc2cccc3cnccc23)cc1 | 12.0 | / | 2.3 | 3.2 | 98.2* | 0.0%
Cc1nccc(-c2ccc(-n3cnc4ccccc43)cc2)n1 | / | 5.3 | / | / | -0.2 | /
CC(OC(=O)c1ccc2ccccc2c1)C(=O)N(C)Cc1ccccc1 (stereo unspecified) | / | 3.8 | 3.2 | -1.5 | -2.3 | /
COC(=O)C[C@H]1CC[C@@H]2[C@H](COc3ccc(NC(=O)c4ccccc4F)cc3C(=O)N2C)O1 | -3.0 | / | 0.8 | -6.3 | / | /
COc1ccc(N=c2scc(C)n2CCCN2CCCC2=O)cc1 | -0.1 | 2.5 | 0.4 | -4.1 | 151.3* | 1.7%
COc1cc(/C=C2/SC(=S)NC2=O)ccc1OS(=O)(=O)c1ccc(C)cc1 | / | -2.9 | / | / | / | /
CC(C)NC(=O)N[C@@H]1C[C@@H]2O[C@H](CO)CC[C@@H]2O[C@@H]1CCc1ccc(-c2ccc(F)cc2)cc1 | / | / | 0.8 | 4.4 | / | /
O=C(C[C@H]1CC[C@@H](NC(=O)C2CCC2)[C@H](CO)O1)NCc1ccccc1Cl | -9.6 | / | -0.9 | -0.5 | / | /
CC(=O)NC(c1ccccc1)c1cc([N+](=O)[O-])c2cccnc2c1O (stereo unspecified) | 41.6 | -23.0 | 4.2 | 3.9 | 2.9 | /
CO[C@H]1CN(C)C(=O)c2cc(NS(=O)(=O)c3cn(C)cn3)ccc2OC[C@H](C)N(CC2CC2)C[C@@H]1C | -2.1 | / | -1.0 | -1.0 | / | /
CN(Cc1ccccc1)C(=O)c1ccc(NC(=O)Cc2cccc(NC(=O)C3CCN(C(=O)C4CC4)CC3)c2)cc1 | -4.0 | -0.1 | -0.9 | / | / | /
O=c1c2c(n3cnnc3n1-c1ccccc1)-c1ccccc1CC21CCCC1 | 0.2 | -12.5 | -2.3 | -1.1 | 102.0* | -7.8%
O=S(=O)(c1ccccc1)N1C[C@H]2[C@@H](c3ccccc31)[C@@H](CO)N2Cc1ccccc1 | 2.4 | / | 2.7 | 0.3 | / | /
COc1ccccc1C#Cc1cnc2c(c1)C(=O)N([C@H](C)CO)C[C@H](C)[C@H](CN(C)C)O2 | 0.7 | / | 3.8 | -3.2 | / | /
Cc1cc(/C=N/NC(=O)c2cccc(N(C)C)c2)c(C)n1-c1cc(C(=O)O)cc(C(=O)O)c1 | 12.4 | -4.2 | 34.8 | 20.4* | 55.2* | -3.7%
Cc1nc2c(=O)[nH]c(=S)[nH]c2[nH]c1=O | 34.7* | -48.3 | 93.4* | 41.4* | 83.8* | -1.8%
N=C1/C(=C\c2ccc(Br)o2)C(=O)N=C2SC(CC(=O)N3CCCCC3)=NN12 | 1.8 | 12.0 | -1.3 | 20.6* | 66.7* | -4.5%
O=C(NCc1cccnc1)Nc1cccc(C(F)(F)F)c1 | -0.6 | 5.3 | -3.0 | -1.1 | -3.8 | /
C[C@H](CO)N1C[C@H](C)[C@H](CN(C)C(=O)NC2CCCCC2)Oc2ccc(NS(=O)(=O)c3cn(C)cn3)cc2C1=O | -2.9 | / | -0.4 | -3.0 | / | /
C[C@@H](NC(=O)C[C@H]1CC[C@@H]2[C@H](COC[C@H](O)CN2Cc2ccc(C(F)(F)F)cc2)O1)c1ccccc1 | 13.8 | / | -0.8 | 13.5 | / | /
CC(C)(C)c1[nH]nc2c1C(C1C=CCCC1)C(C#N)=C(N)O2 (stereo unspecified) | -7.4 | 7.4 | / | / | 126.6* | -5.5%
SMILES | ARNT TACC3 PPI | PfHsp90 yeast 2 | CASP6 VEID inh | SIRT5 inh | NSD2 inh | Alpha artifact
COCCCNC(=O)c1ccc2c3c(onc13)-c1ccccc1C2=O | 31.1* | -4.6 | / | / | 53.3* | -14.4%
CC1(C(=O)O)CCCN1C(=O)c1cccc(F)c1 (stereo unspecified) | / | / | -1.8 | -0.6 | 1.4 | /
Cc1cccc(N2NC(=O)/C(=C/c3ccc(-c4ccc(Cl)c(C(=O)O)c4)o3)C2=O)c1 | -6.5 | -63.3 | 51.8* | 15.7* | 76.3* | -7.8%
C[C@@H]1CN([C@H](C)CO)C(=O)c2cc(-c3ccccc3F)cnc2O[C@H]1CN(C)C(=O)C1CCC1 | -0.4 | / | 0.1 | 0.4 | / | /
Cc1noc(C)c1S(=O)(=O)N(C)C[C@@H]1Oc2ccc(NS(=O)(=O)c3ccc(F)cc3)cc2CC(=O)N([C@H](C)CO)C[C@@H]1C | / | / | 1.2 | 2.1 | / | /
CN(CCc1ccccc1)C1CCCN(S(=O)(=O)N(C)C)C1 (stereo unspecified) | -0.1 | 1.6 | 3.6 | 1.4 | 53.2* | -0.5%
COC(=O)c1cc(NC(=O)Nc2cc(OC)ccc2OC)cc(C(=O)OC)c1 | -2.2 | 0.4 | / | / | 119.8* | 3.0%
Nc1ccc(N(CCO)CCO)cc1 | 37.7 | 21.9 | 27.6 | -1.1 | 117.1* | -3.6%
CCCN1[C@H](C(=O)NC2CCC2)[C@@H](CO)[C@@H]2Cn3c(ccc(-c4cccnc4)c3=O)[C@@H]21 | -0.5 | / | 0.6 | -3.4 | / | /
COCC#Cc1ccc2c(c1)O[C@@H](CN(C)C(=O)CC1CC1)[C@@H](C)CN([C@@H](C)CO)S2(=O)=O | -1.9 | / | 2.5 | 2.1 | / | /
CCOC(=O)c1c(C#N)c(SCC(=O)Nc2ccc(OC)cc2)nc2c1CN(CC)CC2 | -6.0 | -9.7 | / | / | 69.6* | -3.1%
COc1cc(/C=C/c2cccc[n+]2C)ccc1OCC(=O)Nc1ccccc1C | -4.6 | 12.2 | -15.9 | 0.9 | 130.8* | -2.9%
CNCc1ccccc1OCc1ccccc1F | -6.3 | / | 0.1 | -2.6 | 53.4* | 0.1%
Cc1ccc(S(=O)(=O)N2CCOCC2)cc1NC(=O)CSc1ccccn1 | -0.1 | / | 0.5 | 2.0 | 52.5* | -1.6%
CCC(=O)Nc1ncc2c(n1)CC(c1ccco1)CC2=O (stereo unspecified) | 0.2 | -5.6 | / | / | -0.2 | /
CC(C)(C)CN1CCNC(=O)C1CC(=O)N1CCC(C(=O)N2CCOCC2)CC1 (stereo unspecified) | 1.5 | -25.3 | -4.4 | -0.2 | 78.6* | -4.3%
Fc1ccc(CNc2nc(-c3cccnc3)nc3ccccc23)cc1 | / | -3.5 | -5.5 | 14.8 | 118.4* | 1.1%
O=C1C(N2CCOCC2)=Cc2cccc3cccc1c23 | / | / | -4.3 | / | 15.7 | /
O=C(O)c1cc(-c2ccc(/C=C3\NC(=O)N(c4ccccc4)C3=O)o2)ccc1Cl | 13.1 | 5.7 | 24.5 | 8.3 | / | /
CN(C)CC(=O)N[C@H]1C=C[C@H](CC(=O)O)O[C@@H]1CO | / | / | -0.2 | -3.3 | / | /
Cc1cc(=O)oc(C)c1C(=O)OCC(=O)c1ccccc1 | 1.4 | / | 3.3 | -5.0 | 53.7* | -5.4%
CCc1ccc(-c2cc(C)no2)cc1S(=O)(=O)N1CCN(c2ccc(F)cc2)CC1 | 5.1 | 11.7 | -0.7 | 5.5 | 50.3* | -5.0%
COC(=O)c1ccccc1NC1=C/C(=N\S(=O)(=O)c2ccc(C(=O)O)cc2)c2ccccc2C1=O | 71.8* | -6.4 | / | / | 151.2* | 8.09µM*
CCNC(=O)C[C@@H]1CC[C@H](NC(=O)C2CCC2)[C@H](CO)O1 | 7.1 | / | 1.9 | 12.2 | / | /

Compound activity as filed in PubChem.
